FBPA Giardia inh: Giardia lamblia aldolase inhibition | A8B2U2 | purified Giardia FBPA | Potency, µM (doses to about 59.6 µM), inactives show at the highest dose activity, negative = inhibition, usual class: inhibitors | 290,000 tested, 0.71% active | AID 2451; also: potency is read from the fitted curve at half-maximal effect; % is scaled to controls: 0 for no effect and ±100 for the full control effect; nearly all actives have a fitted effect of over 55% in size
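40 nM FBPA preincubated 10 min at RT with compound (up to 57.5 uM final), then substrate plus GAPDH/TPI/NAD/arsenate coupling and diaphorase/resazurin added. Fluorescence read after 20 min at RT, 525/598 nm.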
Tb PYK inh: inhibitors of Trypanosoma brucei pyruvate kinase | 410,000 tested, 0.12% active | Potency, µM (titrated, usually from 76.8 µM), for inactives: at the highest dose activity, negative = inhibition, actives largely listed as inhibitors | Q57TT1 | TbPYK enzyme, Kinase-Glo Plus ATP luminescence, 45 min; also: potency is read from the fitted curve at half-maximal effect; % is scaled to controls: 0 for no effect and ±100 for the full control effect; nearly all actives have a fitted effect of over 50% in size
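Assay buffer: 50 mM TEA pH 7.2, 100 mM KCl, 10 mM MgCl2, 0.05% BSA, 0.01% Tween-20. Pyruvate kinase from T. brucei plus substrate met compound, then ADP (130 uM final). Luminescence was read post 45 min RT.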
Cycloheximide cs: counter-screen hit for Shiga toxin inhibitors, cycloheximide. 300,000 tested, 12% active. cell reporter, cycloheximide protein synthesis inhibition counterscreen. max response, %. AID 2314; in the data active = max response mostly above about 13%, no sharp cut-off; inactive = mostly below about 14%; also: read at 38.3 µM for the half of the compounds with a filed dose; 0% is about no effect
LmPK inh: inhibitors of Leishmania mexicana pyruvate kinase | Potency, µM (series often up to 57.5 µM), for inactives: at the highest dose activity change, negative = inhibition, hits mostly inhibitors | 290,000 tested, 0.37% active | purified LmPK, Kinase-Glo ATP luminescence, 1 h | Q27686; also: potency is read from the fitted curve at half-maximal effect; % is scaled to controls: 0 for no effect and ±100 for the full control effect
Target sequence (Q27686 whole entry, looked up): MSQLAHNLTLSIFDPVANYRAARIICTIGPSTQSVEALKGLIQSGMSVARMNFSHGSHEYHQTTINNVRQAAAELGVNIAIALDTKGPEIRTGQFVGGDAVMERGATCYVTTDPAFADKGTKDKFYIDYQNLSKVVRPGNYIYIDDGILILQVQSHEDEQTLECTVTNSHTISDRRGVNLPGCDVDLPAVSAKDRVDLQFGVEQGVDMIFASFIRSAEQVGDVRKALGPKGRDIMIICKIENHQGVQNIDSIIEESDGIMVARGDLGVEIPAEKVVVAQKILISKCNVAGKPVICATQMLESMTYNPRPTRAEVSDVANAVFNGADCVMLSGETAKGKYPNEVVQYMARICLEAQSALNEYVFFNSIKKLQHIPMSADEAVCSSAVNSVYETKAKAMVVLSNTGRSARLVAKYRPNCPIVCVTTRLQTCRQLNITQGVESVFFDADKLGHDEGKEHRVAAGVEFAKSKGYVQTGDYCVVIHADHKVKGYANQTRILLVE
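qHTS format; LmPK 0.1 nM; substrates PEP 0.5 mM and ADP 0.1 mM. One-hour room-temperature incubation, then coupled luciferase luminescence; 0.5 nM enzyme wells mark activation.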
RE007 growth inh: less growth of the S. pombe RE007 Vpr strain; S. pombe RE007 Vpr strain, BacTiter-Glo ATP luminescence, 24 h; Potency, µM (series often up to 92.2 µM), inactives show at the top dose activity change, negative = less growth, most hits filed as inhibitors; 360,000 tested, 0.21% active; AID 651644; active = well fitted falling curve with a large enough effect; inconclusive = small, poorly fitted or top-dose-only effect; inactive = no such curve, though single readings can be large or run the other way; also: potency is read from the fitted curve at half-maximal effect; % is scaled to controls: 0 for no effect and ±100 for the full control effect; nearly all actives have a fitted effect of over 50% in size
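Fission yeast RE007 carrying one integrated HIV-1 vpr copy, seeded at OD 0.01 in PMG+AL medium with 23 nL pinned compound. Grown 24 h at 30 degrees; viability read by BacTiter-Glo luminescence after 5 min.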
Shiga toxin inh: Shiga toxin inhibition; Vero cells, Shiga toxin protein synthesis inhibition reporter; inhibition, % at 38.7 µM; 290,000 tested, 9.2% active; in the data active = inhibition mostly above about 28%, no sharp cut-off; inactive = mostly below about 43%; also: 0% is about no effect
Active calls of the source: *; ? = inconclusive; . = no result given; [ ] = another dose, or the depositor's remark. The sample as a whole holds a higher share of hits than the screen did. Unless noted, calls follow the shape of the dose curve; as a rule, active = well fitted curve in the direction sought with a large enough effect; inconclusive = small, poorly fitted or top-dose-only effect, or another doubt; inactive = no such curve, though single readings can be large; an effect the other way counts as inactive or inconclusive.

SMILES	FBPA Giardia inh	Tb PYK inh	Cycloheximide cs	LmPK inh	RE007 growth inh	Shiga toxin inh
COc1ccccc1C(=O)c1c(N)c(-c2nc(-c3ccccc3)cs2)c2ccccn12	.	-8%	.	.	.	.
CCc1ccc(C(=O)NNc2ccc(C)c(Cl)c2)cc1	-3%	-6%	9.9*	-2%	29%	10
Cc1ccccc1N1CCN(C(=O)CCN2C(=O)c3ccccc3C2=O)CC1	4%	-16%	23*	-2%	13%	49*
C#CCn1c(=O)c2c(nc(/C=C/c3cccc(OC)c3)n2C)n(CCCO)c1=O	0%	.	-4	.	.	-4
Cn1nc(C(=O)N2CCN(C(c3ccccc3)c3ccccc3)CC2)c2ccccc2c1=O	7%	2%	-2	-2%	4%	-4
CCOC(=O)Cc1ccc(NC(=O)N(Cc2ccc(OC)cc2)C2CCN(C(C)=O)CC2)cc1	.	8%	.	.	.	.
CCn1c(C(=O)N2CCC(C(=O)N3CCN(c4cc(C)ccc4C)CC3)CC2)cc2sccc21	.	-5%	.	.	.	.
Fc1ccccc1/C=N/Nc1ncnc2ccccc12	-12%	4%	41*	-2%	-28%	52
Brc1ccc(-c2noc(-c3ccccn3)n2)o1	9%	-15%	45*	?	?	81*
CC1CCc2c(C(=O)NCc3ccccn3)csc2C1 (centres undefined)	-3%	?	65*	1%	14%	161*
Cc1c(-c2cc(C(=O)O)no2)cnn1C	2%	1%	29*	5%	4%	50*
Cc1ccc(O)c(NC(=O)c2ccco2)c1	2%	-25%	36*	-27%	?	56*
COC(=O)c1sccc1NC(=O)c1ccccc1	6%	3%	7	-1%	?	-19
COc1ccc(Cl)cc1NC(=O)N1CCC(CN2CCc3ccccc3C2)CC1	.	5%	.	.	.	.
COC1=C(OC)C(=O)C(CC=C(C)CCC=C(C)CCC=C(C)CCC=C(C)CCC=C(C)CCC=C(C)CCC=C(C)CCC=C(C)CCC=C(C)CCC=C(C)C)=C(C)C1=O	.	0%	.	.	.	.
Nc1nnc(Cc2ccccc2F)s1	2%	-7%	2	0%	-2%	-10
Cc1ccc(C(=O)C2CN(C)CC2C(=O)c2ccc(C)cc2)cc1 (centres undefined)	-1%	1%	23*	1%	-3%	39*
CCN(CCn1cccn1)C(=O)CCc1nnc(C2(c3ccc(Cl)cc3)CCC2)o1	1%	-13%	41*	2%	15%	92*
Nc1c(-c2ccccc2)cnc2ncnn12	1%	0%	-3	-2%	-11%	-11
COC(=O)c1cc(COC(=O)COc2ccc(C)c(C)c2)oc1C	8%	-5%	7	-1%	-7%	-4
Cc1cc(C)cc(NS(=O)(=O)c2ccc(NC(=S)NC(=O)c3ccc(Br)o3)cc2)c1	-24%	-7%	17	1%	17%	-2
Cc1ccsc1-c1n[nH]c(=S)n1CC(C)C	-11%	?	-2	14µM*	13%	-9
NS(=O)(=O)c1ccc(NC(=S)N2CCc3ccccc32)cc1	.	-6%	3	-6%	12%	-17
CS(=O)c1ccccc1-c1nc(-c2ccc(Cl)cc2)no1 (centres undefined)	-16%	-6%	48*	-10%	-8%	66*
O=C(Nc1ccc2c(c1)OCCO2)C1CC(c2ccccc2Cl)=NO1 (centres undefined)	1%	2%	61*	-5%	-20%	117*
SMILES	FBPA Giardia inh	Tb PYK inh	Cycloheximide cs	LmPK inh	RE007 growth inh	Shiga toxin inh
Cn1cccc1C(=O)N1CCC[C@@]2(CCN(C(=O)Nc3cccc(F)c3)C2)C1	4%	0%	.	.	.	.
Cc1nonc1C(=O)N/N=C/c1ccc(O)c(O)c1	?	?	42*	13µM*	?	99*
CC(C)N(Cc1nccn1C)C(=O)CCc1nnc(CCCc2ccccc2)o1	-11%	7%	56*	0%	-1%	59*
CSc1ccccc1NC(=O)C(=O)c1c[nH]c2ccccc12	-9%	1%	42*	0%	0%	117*
C[C@@H](c1ccccc1)N1C(=O)[C@H]2[C@H]3[C@H](O)[C@H](O)C/C(=N/NC(=O)OCc4ccccc4)[C@@H]3CC[C@@H]2C1=O	-2%[12.9 µM]	.	.	.	.	.
CCOC(=O)C(CCc1ccccc1)NC(C)C(=O)N1Cc2cc(OC)c(OC)cc2CC1C(=O)O (centres undefined)	0%	2%	-2	.	.	-5
Cc1cccnc1Nc1nc(-c2ccccc2)cs1	-20%	-12%	67*	-14%	?	104*
O=C(CC1N=C2c3ccccc3N=C(SCC(=O)Nc3cccc(C(F)(F)F)c3)N2C1=O)NCc1cccs1 (centres undefined)	.	-3%	.	.	.	.
C/C(=C\c1ccccc1)C(=O)NC1CCSC1=O (centres undefined)	-1%	-1%	18*	1%	-2%	31
COc1cccc(OCCCCSc2ncccn2)c1	5%	-18%	26	2%	?	63
CC1=C(C(=O)NCc2cccc(Cl)c2)C2(CCCCCC2)OC1=O	.	6%[15.4 µM]	.	.	.	.
O=C(NNC(=O)c1ccccc1OCc1ccc(F)cc1)c1ccccc1O	.	1%	15*	-7%	-17%	27
CCOC(=O)N1C/C(=C\c2ccccc2)C(=O)/C(=C/c2ccccc2)C1	-4%	2%	41*	1%	.	24*
Cc1cnc(NC(=O)Cc2cccs2)s1	24%	2%	21*	2%	-2%	50
CCCc1ccc(S(=O)(=O)N2CCN(C(=O)CN3C(=O)NC(C)(C4CC4)C3=O)CC2)cc1 (centres undefined)	.	-2%	.	.	12%	.
COc1ccccc1/C=C(\C#N)C(=O)NCC1CCCO1 (centres undefined)	.	-2%	.	.	.	.
CCN(CC)c1ccc(C(=O)OCC(=O)N2CCCC2)cc1	1%	4%	29*	-1%	2%	59*
CN(C)/C=N/c1cnc(C(=O)c2ccc(Cl)cc2)n1C	-8%	2%	45*	4%	-2%	83*
Cc1[nH]c2c(ccc3cccnc32)c1C	-14%	2%	17*	-1%	-14%	41*
COc1cc(CNc2ccc(O)cc2)cc(Br)c1OCc1ccccc1F	16µM*	?	1	0%	-12%	5
CCOC(=O)c1csc(NC(C)=O)n1	7%	1%	28*	2%	6%	28
CCNCC(=O)Nc1ccc(N2CCOCC2)cc1	-12%	-2%	-3	-3%	-7%	-10
O=C(CN1CCCCCC1)Nc1nc2ccccc2s1	.	1%	.	.	-2%	.
O=C(CCn1c(=O)oc2ccccc21)N1CCc2ccccc21	11%	-12%	18	1%	-5%	-6
O=S(=O)(c1ccc(Br)cc1)c1nc(-c2ccco2)oc1NCC1CCCO1 (centres undefined)	-6%	4%	3	5%	14%	16

Source: PubChem (National Center for Advancing Translational Sciences (NCATS))
